# Hits are enriched below; roughly 2.3% of the tested compounds scored in any of these assays.
# Coupling enz = qHTS Assay for Inhibitors of Fructose-1,6-bisphosphate Aldolase from Giardia Lamblia: Coupling assay counterscreen. coupling enzyme system counterscreen, AmpLite Red fluorescence. activity change, negative = inhibition, % at 58.2 µM, hits read low. hit rate 0.67% among 290,000; in the data active = activity change below about -30%; also: % is scaled to controls: 0 for no effect and ±100 for the full control effect
#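 Compounds tested against the coupling enzymes alone at 57.5 uM final; readout was AmpLite Red fluorescence (525/598 nm) after 20 min at RT.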
# Tau fluor counter = Counterscreen qHTS for Inhibitors of Tau Fibril Formation, Fluorescence Polarization | tau K18 P301L Alexa594 fluorescence, heparin fibrillization | Potency, µM (doses to about 57.7 µM), for the others: at the top dose activity change, negative = decrease | hit rate 0.93% among 280,000; also: potency is read from the fitted curve at half-maximal effect; % is scaled to controls: 0 for no effect and ±100 for the full control effect; nearly all actives have a fitted effect of over 55% in size
#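 Human K18 P301L tau (15 uM unlabeled plus 0.24 uM Alexa 594-labeled, final) in 100 mM sodium acetate pH 7 was mixed with compound and 20 uM heparin and incubated 6 hr at 37 C.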
# Tau FP inhib = qHTS for Inhibitors of Tau Fibril Formation, Fluorescence Polarization; Microtubule-associated protein tau (Homo sapiens), P10636; K18 P301L tau heparin fibrillization, Alexa594 FP, 6 h; Potency, µM (titrated, usually from 57.7 µM), for inactives: at the top dose activity, negative = inhibition, most hits filed as inhibitors; hit rate 0.39% among 280,000; also: potency is read from the fitted curve at half-maximal effect; % is scaled to controls: 0 for no effect and ±100 for the full control effect; nearly all actives have a fitted effect of over 55% in size
#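 Quantitative HTS format: compounds meet 15 uM recombinant K18 P301L tau and Alexa 594-tau tracer in 100 mM sodium acetate pH 7; 20 uM heparin triggers fibrillization at 37 C over 6 hr; FP gives the signal.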
# Tau fibril ThT = qHTS for Inhibitors of Tau Fibril Formation, Thioflavin T Binding; hit rate 2.1% among 270,000; Microtubule-associated protein tau (Homo sapiens), P10636; recombinant tau K18 P301L, heparin-induced fibrillization, ThT fluorescence; AID 1460, 2008; Potency, µM (series often up to 57.4 µM), for inactives: top-dose activity, negative = inhibition, actives largely listed as inhibitors; also: potency is read from the fitted curve at half-maximal effect; % is scaled to controls: 0 for no effect and ±100 for the full control effect; nearly all actives have a fitted effect of over 55% in size
#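 Tau K18 P301L fragment (15 uM unlabeled plus 0.24 uM Alexa 594-labeled) in 100 mM sodium acetate pH 7 with compound, fibrillization induced by 20 uM heparin for 6 hr at 37 C. Thioflavin T (30 uM) added, fluorescence read after 1 hr (ex 450, em 510 nm).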
# USP1-UAF1 inh = Inhibitors of USP1/UAF1: Primary Screen. recombinant USP1/UAF1, Ub-Rhodamine cleavage fluorescence. Potency, µM (doses to about 57.1 µM), for the others: top-dose activity change, negative = inhibition, most hits filed as inhibitors. hit rate 0.23% among 390,000; also: potency is read from the fitted curve at half-maximal effect; % is scaled to controls: 0 for no effect and ±100 for the full control effect; nearly all actives have a fitted effect of over 60% in size
# Target sequence (O94782 whole entry, looked up): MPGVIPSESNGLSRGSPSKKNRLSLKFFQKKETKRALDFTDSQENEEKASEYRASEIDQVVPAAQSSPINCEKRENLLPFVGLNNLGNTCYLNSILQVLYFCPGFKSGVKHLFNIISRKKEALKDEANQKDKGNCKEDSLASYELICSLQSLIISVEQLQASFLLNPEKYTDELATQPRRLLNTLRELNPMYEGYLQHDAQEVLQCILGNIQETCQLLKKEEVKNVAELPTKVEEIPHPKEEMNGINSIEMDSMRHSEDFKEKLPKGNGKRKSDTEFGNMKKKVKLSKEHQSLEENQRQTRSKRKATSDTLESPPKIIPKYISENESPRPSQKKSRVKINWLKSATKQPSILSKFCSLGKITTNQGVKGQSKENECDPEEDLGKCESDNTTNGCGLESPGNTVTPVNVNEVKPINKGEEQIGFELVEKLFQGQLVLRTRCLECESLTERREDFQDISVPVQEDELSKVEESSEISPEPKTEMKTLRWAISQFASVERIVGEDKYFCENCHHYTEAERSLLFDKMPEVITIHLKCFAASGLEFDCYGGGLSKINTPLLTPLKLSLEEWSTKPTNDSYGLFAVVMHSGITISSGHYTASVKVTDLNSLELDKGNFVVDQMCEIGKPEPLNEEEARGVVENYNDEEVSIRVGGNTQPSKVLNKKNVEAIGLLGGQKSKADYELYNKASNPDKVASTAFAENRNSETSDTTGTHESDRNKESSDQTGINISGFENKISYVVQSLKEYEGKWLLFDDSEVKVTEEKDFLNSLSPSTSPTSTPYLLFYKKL
#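 USP1/UAF1 complex (1 nM) preincubated 15 min at room temperature with compound, then Ub-Rho substrate (150 nM final) added. Kinetic fluorescence at 480/540 nm over 6 reads at 60 s intervals; 50 mM HEPES pH 7.8, 0.5 mM EDTA, 0.1 mg/ml BSA, 1 mM TCEP, 0.01% Tween-20.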
# Tau fibril TEM = Transmission Electron Microscopy Assay for Inhibitors of Tau Fibrillization; shares compounds with Tau fibril ThT; recombinant tau K18 P301L fibrillization, TEM grading; active compounds read high; fibril grade (0 = clumped fibrils, 4 = only tiny pieces) (concentration not given with the values); hit rate 70% among 45; AID 1719, 2009;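 active = compounds whose electron micrographs showed tau fibrils broken into shorter filaments or fragments, graded high on fibril breakup; inconclusive = micrographs gave an unclear fibril picture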
# tau fibril sed = Sedimentation Assay for Inhibitors of Tau Fibrillization; shares compounds with Tau fibril ThT; recombinant tau K18 P301L (four-repeat tau fragment), sedimentation SDS-PAGE densitometry; inhibition, % at 100 µM; hit rate 50% among 110; in the data active = inhibition above about 40%; inconclusive = no clear call, values can overlap the other calls; inactive = below about 18%
# Active calls of the source: *; u = inconclusive; x = no result given; [ ] = remark or other dose. Unless noted, calls follow the shape of the dose curve; as a rule, active = well fitted curve in the direction sought with a large enough effect; inconclusive = small, poorly fitted or top-dose-only effect, or another doubt; inactive = no such curve, though single readings can be large; an effect the other way counts as inactive or inconclusive.
SMILES,Coupling enz,Tau fluor counter,Tau FP inhib,Tau fibril ThT,USP1-UAF1 inh,Tau fibril TEM,tau fibril sed
CCOC(=O)N1CCN([N+]([O-])=NOc2cc(O/N=[N+](\[O-])N(CC)CC)c([N+](=O)[O-])cc2[N+](=O)[O-])CC1,-12,x,x,x,x,x,x
CCc1cc(=O)[nH]c(-n2[nH]c(-c3ccccc3)cc2=O)n1,3,-8%,1%,-16%,4%,x,x
COc1ccc(CCN2C(=O)C=CC2=O)cc1OC,x,x,x,x,-17%,x,x
O=C(O)c1ccc(COc2ccc(/C=N/NC(=O)c3cccs3)cc2)cc1,11,-17%,-12%,u,-6%,x,x
Nc1c(-c2ccncc2)cc[nH]c1=O,x,x,x,x,x,0,55*
c1ccc2sc(NCC3CCCO3)nc2c1 (centres undefined),1,-1%,-3%,5%,-12%,x,x
CC(/C=C1\SC(=S)N(NC(=O)c2cccc(O)c2)C1=O)=C\c1ccccc1,1,14µM*[quencher],14µM*,7.1µM*,-24%,0,u
Cc1cc(=O)[nH]c2cc(O)ccc12,1,1%,-4%,-2%,u,x,x
CCOC(=O)c1nn(-c2ccc(Cl)c(Cl)c2)c(=O)c2c(N)scc12,x,x,x,x,x,x,12
CN1C(=O)/C(=C/c2ccc(OCc3ccc(F)cc3)cc2)N(C)C1=S,-3,x,x,x,-1%,x,x
CCOC(=O)c1nn(-c2ccc(C)c(C)c2)c(=O)c2c(N)scc12,-49*,-15%,-5%,-10%,-21%,x,u
O=C(NCc1cccnc1)C1CCN(S(=O)(=O)c2cccs2)CC1,-3,4.5µM*[quencher],u,4µM*,-18%,x,13
S=C(NCc1cccs1)Nc1cccc(Cl)c1,0,-25%,-4%,-3%,-4%,x,x
COc1ccc(NC(=O)CSc2nnc(NC(=O)Nc3ccccc3)s2)c(OC)c1,x,-5%,u,-4%,-2%,x,x
Cc1ccc(OCC(=O)N(Cc2ccco2)Cc2ccc(C)o2)cc1,x,-8%,-2%,-9%,-26%,x,x
Nc1cc(-c2ccccc2)c[nH]c1=O,x,x,x,x,x,u,65*
Cn1ncc(Cl)c1C(=O)Nc1cccc(Cl)c1,-5,-28%,u,13µM*,-22%,3*,93*
CN(C)c1ccc(/C=C2/NC(=O)NC2=O)cc1,-5,-12%,5%,u,-25%,x,x
O=C(COC(=O)COc1cccc(F)c1)Nc1nc2ccccc2s1,x,x,x,x,-12%,x,x
Cc1ccc(N(C)C(=O)Cn2ncc3c([nH]c4ccccc43)c2=O)cc1C,x,5%,7%,-4%,u,x,x
Cc1ccc(N2C(=O)CCSC23C(=O)N(Cc2ccccc2)c2ccccc23)cc1 (centres undefined),x,-2%,-15%,u,u,x,x
O=C(O)CC1S/C(=N/N=C/c2ccc(-c3ccccc3[N+](=O)[O-])o2)NC1=O (centres undefined),-29,-30%,u,2.2µM*,-25%,4*,58*
CCOC(=O)c1nn(-c2ccccc2)c(=O)c2c(N)sc(C)c12,x,x,x,x,x,x,4
Nc1cc(-c2ccncc2)c[nH]c1=O,-73*,u,2µM*,1.4µM*,40µM*,3*,61*
O=C(Nc1nc2ccc(S(=O)(=O)N3CCCC3)cc2s1)c1ccc(F)cc1,x,-7%,-15%,16%,-7%,x,14
SMILES,Coupling enz,Tau fluor counter,Tau FP inhib,Tau fibril ThT,USP1-UAF1 inh,Tau fibril TEM,tau fibril sed
CCOC(=O)c1nn(-c2ccccc2)c(=O)c2c(NC(=O)c3ccccc3)scc12,x,x,x,x,x,x,2
N#CC(c1ccccn1)c1ncc(C(F)(F)F)cc1Cl (centres undefined),1,-1%,4%,-6%,-10%,x,x
CCOC(=O)c1nn(-c2ccc(OC)cc2)c(=O)c2c(N)scc12,-53*,u,u,8.9µM*,u,2*,66*
CN(C)S(=O)(=O)c1cccc(NC(=O)CN2C(=O)NC3(CCc4ccccc4C3)C2=O)c1 (centres undefined),0,x,x,x,-22%,x,x
Cc1cc2c(NC(=O)Nc3ccccc3)cccc2nn1,-42*,-25%,u,u,-22%,u,u
CN(C)S(=O)(=O)c1cccc(N=C2NN=C(c3ccccc3)CS2)c1,0,u,u,8.9µM*,u,3*,u
Cc1c(Cl)cccc1NC(=O)CCS(=O)(=O)c1cccc2nsnc12,x,-7%,-1%,-8%,u,x,x
CN(c1ccccc1)S(=O)(=O)c1nnc(NC(=O)COc2ccccc2)s1,x,u,u,u,-14%,x,u
COC(=O)c1c(NC(=O)CCCOc2cccc(C)c2)sc2c1C(C(=O)OC)CC2 (centres undefined),x,-28%,u,3.2µM*,-31%,2*,56*
CC(C)=CC(=O)Oc1ccc(C(=O)N(C)c2ccccc2I)cc1,-1,x,x,x,x,x,x
